Results reported in PubChem BioAssay AID1159580 (chemical genetic matrix, 2015).
Screen size: about 5,500 compounds; about 2,000 (36%) were called active. About 18% were inconclusive and are not listed. Cut-off read from the data, not from the text of the source: active = normalized growth mostly below about 0.91 (no sharp cut-off); inconclusive = no clear call, values can overlap the other calls; inactive = mostly above about 0.92. Some of the results follow.

Test: chemical genetic growth profiling, strain panel (AID 1159580);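 note: tested at 20 µM; growth read once vehicle control cultures reached saturation at 30 °C; 1 = growth at the plate median or of vehicle wells; lower values mean less growth of the strain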
Conditions: growth OD

Measured: normalized growth

CC1(C)O[C@@H]2CC3C4C[C@H](F)C5=CC(=O)CC[C@]5(C)C4[C@@H](O)C[C@]3(C)[C@]2(C(=O)CO)O1 (some centres not stated)
inactive: S. cerevisiae deletion strains, locus YJR075W, strain HOC1, hits give low values 1.01 | S. cerevisiae deletion strains, locus YKL009W, strain mrt4, hits give low values 0.999 | S. cerevisiae deletion strains, locus YKL068W, hits give low values 1.02 | S. cerevisiae deletion strains, locus YKL085W, strain MDH1 (second series), hits give low values 1 | S. cerevisiae deletion strains, locus YKL085W, strain MDH1, hits give low values 1 | S. cerevisiae deletion strains, locus YKL160W, strain elf1, hits give low values 0.988 | S. cerevisiae deletion strains, locus YKL190W, strain CNB1, hits give low values 1.02 | S. cerevisiae deletion strains, locus YKR001C, strain vps1, hits give low values 1.01 | S. cerevisiae deletion strains, locus YKR026C, strain gcn3, hits give low values 1 | S. cerevisiae deletion strains, locus YKR091W, strain srl3, hits give low values 0.997 | S. cerevisiae deletion strains, locus YLL001W, strain dnm1, hits give low values 0.977 | S. cerevisiae deletion strains, locus YLL026W, hits give low values 1.01 | S. cerevisiae deletion strains, locus YLL041C, strain sdh2, hits give low values 1.01 | S. cerevisiae deletion strains, locus YLR027C, strain aat2, hits give low values 1.02 | S. cerevisiae deletion strains, locus YLR039C, strain RIC1, hits give low values 1.03 | S. cerevisiae deletion strains, locus YLR058C, strain SHM2, hits give low values 1.02 | S. cerevisiae deletion strains, locus YLR102C, strain apc9, hits give low values 1.01 | S. cerevisiae deletion strains, locus YLR113W, strain HOG1, hits give low values 1.02 | S. cerevisiae deletion strains, locus YLR221C, strain rsa3, hits give low values 0.999 | S. cerevisiae deletion strains, locus YLR258W, strain gsy2, hits give low values 1.02 | S. cerevisiae deletion strains, locus YLR262C, strain YPT6 (second series), hits give low values 0.988 | S. cerevisiae deletion strains, locus YLR262C, strain YPT6, hits give low values 1.04 | S. cerevisiae deletion strains, locus YLR268W, strain sec22, hits give low values 1.01 | S. cerevisiae deletion strains, locus YLR320W, strain mms22, hits give low values 0.985 | S. cerevisiae deletion strains, locus YLR330W, strain CHS5, hits give low values 1.01 | S. cerevisiae deletion strains, locus YLR342W, strain FKS1 (second series), hits give low values 0.997 | S. cerevisiae deletion strains, locus YLR342W, strain FKS1, hits give low values 1.01 | S. cerevisiae deletion strains, locus YLR357W, strain rsc2, hits give low values 0.968 | S. cerevisiae deletion strains, locus YLR370C, strain arc18, hits give low values 1 | S. cerevisiae deletion strains, locus YLR371W, strain rom2, hits give low values 1 | S. cerevisiae deletion strains, locus YLR384C, strain iki3, hits give low values 0.986 | S. cerevisiae deletion strains, locus YLR418C, strain cdc73, hits give low values 1.01 | S. cerevisiae deletion strains, locus YML016C, strain PPZ1, hits give low values 1.01 | S. cerevisiae deletion strains, locus YML032C, strain rad52, hits give low values 0.996 | S. cerevisiae deletion strains, locus YML120C, strain ndi1, hits give low values 1.01 | S. cerevisiae deletion strains, locus YML124C, strain tub3, hits give low values 1.01 | S. cerevisiae deletion strains, locus YMR058W, strain fet3, hits give low values 1.02 | S. cerevisiae deletion strains, locus YMR078C, strain ctf18, hits give low values 1.01 | S. cerevisiae deletion strains, locus YMR125W, strain sto1, hits give low values 1.02 | S. cerevisiae deletion strains, locus YMR129W, hits give low values 1.02 | S. cerevisiae deletion strains, locus YMR205C, strain PFK2, hits give low values 1.01 | S. cerevisiae deletion strains, locus YMR223W, strain ubp8, hits give low values 0.993 | S. cerevisiae deletion strains, locus YMR231W, strain pep5, hits give low values 1 | S. cerevisiae deletion strains, locus YMR263W, strain SAP30, hits give low values 1.02 | S. cerevisiae deletion strains, locus YMR307W, strain GAS1, hits give low values 1.01 | S. cerevisiae deletion strains, locus YNL067W, strain RPL9B, hits give low values 1.01 | S. cerevisiae deletion strains, locus YNL071W, strain lat1, hits give low values 1.01 | S. cerevisiae deletion strains, locus YNL128W, strain TEP1, hits give low values 1.02 | S. cerevisiae deletion strains, locus YNL153C, strain GIM3, hits give low values 1.01 | S. cerevisiae deletion strains, locus YNL183C, strain NPR1, hits give low values 0.931 | S. cerevisiae deletion strains, locus YNL209W, strain ssb2, hits give low values 0.999 | S. cerevisiae deletion strains, locus YNL233W, strain BNI4, hits give low values 1.01 | S. cerevisiae deletion strains, locus YNL248C, strain rpa49, hits give low values 0.987 | S. cerevisiae deletion strains, locus YNL250W, strain rad50, hits give low values 1 | S. cerevisiae deletion strains, locus YNL271C, strain bni1, hits give low values 1.01 | S. cerevisiae deletion strains, locus YNL298W, strain CLA4, hits give low values 1 | S. cerevisiae deletion strains, locus YNL307C, strain MCK1, hits give low values 1.01 | S. cerevisiae deletion strains, locus YNL322C, strain KRE1 (second series), hits give low values 0.993 | S. cerevisiae deletion strains, locus YNL322C, strain KRE1, hits give low values 1.02 | S. cerevisiae deletion strains, locus YNR049C, strain mso1, hits give low values 1 | S. cerevisiae deletion strains, locus YNR052C, strain pop2, hits give low values 0.999 | S. cerevisiae deletion strains, locus YOL006C, strain TOP1, hits give low values 1.04 | S. cerevisiae deletion strains, locus YOL012C, strain htz1 0.952 | S. cerevisiae deletion strains, locus YOL147C, strain pex11, hits give low values 1.01 | S. cerevisiae deletion strains, locus YOR001W, strain rrp6, hits give low values 1 | S. cerevisiae deletion strains, locus YOR061W, strain CKA2, hits give low values 1.01 | S. cerevisiae deletion strains, locus YOR069W, strain VPS5, hits give low values 1.01 | S. cerevisiae deletion strains, locus YOR070C, strain gyp1, hits give low values 1.01 | S. cerevisiae deletion strains, locus YOR080W, strain dia2, hits give low values 1.02 | S. cerevisiae deletion strains, locus YOR083W, strain WHI5, hits give low values 0.946 | S. cerevisiae deletion strains, locus YOR106W, strain vam3, hits give low values 1.01 | S. cerevisiae deletion strains, locus YOR136W, strain idh2, hits give low values 0.994 | S. cerevisiae deletion strains, locus YOR144C, strain elg1, hits give low values 1 | S. cerevisiae deletion strains, locus YOR184W, strain ser1, hits give low values 1 | S. cerevisiae deletion strains, locus YOR231W, strain MKK1, hits give low values 1.03 | S. cerevisiae deletion strains, locus YOR265W, strain rbl2, hits give low values 1.01 | S. cerevisiae deletion strains, locus YOR270C, strain vph1, hits give low values 1.03 | S. cerevisiae deletion strains, locus YOR290C, strain snf2, hits give low values 1.01 | S. cerevisiae deletion strains, locus YOR316C, strain cot1, hits give low values 1.01 | S. cerevisiae deletion strains, locus YPL051W, strain arl3, hits give low values 1.01 | S. cerevisiae deletion strains, locus YPL055C, strain LGE1, hits give low values 1.04 | S. cerevisiae deletion strains, locus YPL078C, strain atp4, hits give low values 1.01 | S. cerevisiae deletion strains, locus YPL106C, strain sse1, hits give low values 0.973 | S. cerevisiae deletion strains, locus YPL240C, strain hsp82, hits give low values 1 | S. cerevisiae deletion strains, locus YPL241C, strain CIN2, hits give low values 0.962 | S. cerevisiae deletion strains, locus YPL256C, strain CLN2, hits give low values 1.03 | S. cerevisiae deletion strains, locus YPR119W, strain clb2, hits give low values 1 | S. cerevisiae deletion strains, locus YPR141C, strain kar3, hits give low values 1.01 | S. cerevisiae deletion strains, locus YPR163C, strain tif3, hits give low values 1 | S. cerevisiae deletion strains, locus YPR167C, strain met16, hits give low values 1 | S. cerevisiae deletion strains, strain wtn01, hits give low values 1.01 | S. cerevisiae strains, strain wild type, hits give low values 1.02
